Records with an inconclusive call do not appear. Calls of active or inactive are those of the source. Unless noted, calls follow the shape of the full dose curve.
What was measured:
[1] = Nuclear factor erythroid 2-related factor 2/antioxidant responsive element (Nrf2/ARE) small molecule agonists: qHTS cell viability counter screen in human keratinocytes (AID 1919968; active = well fitted curve in the direction sought with a large enough effect in the repeat runs; an effect the other way counts as inactive or inconclusive; also: nearly all actives have a fitted effect of over 55% in size)
Summary of the method: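 Measured as CellTiter-Fluor fluorescence, this readout tracks cytotoxicity in the same wells as the ARE-luciferase screen. HaCaT reporter cells (1,500/well) received compounds after a 5 h pre-incubation and were exposed for 23 h.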

[2] = Nuclear factor erythroid 2-related factor 2/antioxidant responsive element (Nrf2/ARE) small molecule agonists: luciferase reporter gene qHTS assay in human keratinocytes (AID 1919969); also: nearly all actives have a fitted effect of over 35% in size
[3] = molecular target: Gonadotropin-releasing hormone receptor (Homo sapiens) (UniProt P30968); assay: Human gonadotropin-releasing hormone receptor (GnRHR) small molecule agonists, calcium flux assay in GnRHR-HEK293 cells (AID 1920063); also: nearly all actives have a fitted effect of over 35% in size
Gonadotropin-releasing hormone receptor (Homo sapiens), sequence (P30968 whole entry, looked up): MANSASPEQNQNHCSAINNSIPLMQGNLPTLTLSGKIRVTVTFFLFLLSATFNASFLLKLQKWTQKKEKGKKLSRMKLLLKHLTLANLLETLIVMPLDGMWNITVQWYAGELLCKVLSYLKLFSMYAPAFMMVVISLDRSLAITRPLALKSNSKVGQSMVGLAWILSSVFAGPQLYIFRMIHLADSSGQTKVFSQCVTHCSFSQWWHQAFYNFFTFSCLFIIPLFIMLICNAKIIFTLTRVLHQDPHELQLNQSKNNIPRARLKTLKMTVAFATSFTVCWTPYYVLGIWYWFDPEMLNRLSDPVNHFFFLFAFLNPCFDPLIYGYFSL
Summary of the method: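 Fluorescence kinetics (480 nm excitation, 540 nm emission; 3 min, 1 s steps) report calcium mobilisation in human GnRHR-HEK293 cells in agonist mode. Dye incubation: 1 h, 37 C.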

[4] = molecular target: KiSS-1 receptor (Homo sapiens) (UniProt Q969F8); assay: Human kisspeptin (KISS1R) small molecule agonists, calcium flux assay in KISS1R-HEK293 cells (AID 1920064; active = well fitted curve in the direction sought with a large enough effect in the repeat runs; an effect the other way counts as inactive or inconclusive)
KiSS-1 receptor (Homo sapiens), sequence (Q969F8 whole entry, looked up): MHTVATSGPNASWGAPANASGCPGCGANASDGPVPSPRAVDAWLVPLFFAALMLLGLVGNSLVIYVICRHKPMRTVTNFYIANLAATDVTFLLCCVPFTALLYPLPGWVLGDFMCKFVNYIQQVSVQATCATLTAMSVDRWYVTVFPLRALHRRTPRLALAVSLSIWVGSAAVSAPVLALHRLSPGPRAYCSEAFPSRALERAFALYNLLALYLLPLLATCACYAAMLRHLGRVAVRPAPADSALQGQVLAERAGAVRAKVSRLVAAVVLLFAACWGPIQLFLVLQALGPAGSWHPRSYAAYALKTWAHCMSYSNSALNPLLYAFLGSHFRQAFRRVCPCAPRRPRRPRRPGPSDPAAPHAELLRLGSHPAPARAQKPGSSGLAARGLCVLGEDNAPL
Summary of the method: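 Measures KISS1R agonism through calcium-sensitive dye fluorescence in stably transfected HEK293 cells, read for 3 min after pin-tool compound delivery; 15-point titrations in triplicate.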

[5] = G protein-coupled receptor (GPCR) small molecule agonists, calcium flux assay: HEK293 wild type cell line counter screen (AID 1920065)
Summary of the method: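 Readout: fluorescence at 480 nm excitation/540 nm emission, sampled at 1 s intervals for 3 min. Cells had been cultured 18 h, then dye-loaded 1 h at 37 C before compound or ATP addition.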

[6] = p53 small molecule agonists, cell-based qHTS assay with human liver microsomes: qHTS cell viability counter screen (AID 1963579); also: nearly all actives have a fitted effect of over 45% in size
Summary of the method: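 p53RE-bla cells (4,000/well) were pre-incubated 5 h at 37 C, then given compounds in DMSO plus human liver microsomes (0.5 mg/mL final) and NADPH (0.5 mg/mL final) for 16 h at 37 C. Viability was read by CellTiter-Glo luminescence.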

[7] = p53 small molecule agonists, cell-based qHTS assay with rat liver microsomes: qHTS cell viability counter screen (AID 1963580); also: nearly all actives have a fitted effect of over 45% in size
Summary of the method: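 Viability is assessed in parallel with the p53 reporter read: HCT-116 p53RE-bla cells receive compounds plus rat microsomes and NADPH (0.5 mg/mL final apiece), incubate 16 h at 37 C, and then CellTiter-Glo luminescence is recorded.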

[8] = p53 small molecule agonists, cell-based qHTS assay: qHTS cell viability counter screen (AID 1963581); also: nearly all actives have a fitted effect of over 45% in size
Summary of the method: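 In the same plates used for the p53 bla reporter, HCT-116 cells given compounds for 16 h at 37 C received CellTiter-Glo; luminescence was recorded 30 min later at room temperature.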

[9] = molecular target: 5-hydroxytryptamine receptor 2A (Homo sapiens) (UniProt P28223); assay: 5-hydroxytryptamine receptor 2A (HTR2A) small molecule antagonists, cell-based qHTS assay (AID 1963586); also: nearly all actives have a fitted effect of over 45% in size
5-hydroxytryptamine receptor 2A (Homo sapiens), sequence (P28223 whole entry, looked up): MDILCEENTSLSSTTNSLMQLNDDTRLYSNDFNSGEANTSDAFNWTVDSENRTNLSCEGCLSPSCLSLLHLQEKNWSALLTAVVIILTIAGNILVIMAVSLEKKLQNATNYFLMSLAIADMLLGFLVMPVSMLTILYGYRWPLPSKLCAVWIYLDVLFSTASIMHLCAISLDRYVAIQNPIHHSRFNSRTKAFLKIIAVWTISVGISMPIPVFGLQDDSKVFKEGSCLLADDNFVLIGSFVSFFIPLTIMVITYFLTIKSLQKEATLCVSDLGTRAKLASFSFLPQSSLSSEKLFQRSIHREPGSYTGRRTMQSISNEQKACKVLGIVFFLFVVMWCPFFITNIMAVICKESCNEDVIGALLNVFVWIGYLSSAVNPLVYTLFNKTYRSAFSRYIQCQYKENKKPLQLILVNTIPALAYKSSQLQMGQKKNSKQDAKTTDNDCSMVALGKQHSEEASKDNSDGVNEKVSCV
Summary of the method: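 Antagonist-mode intracellular calcium assay: DOI (4 nM) added after 5 min compound pre-incubation at room temperature to dye-loaded HTR2A-CHO cells. Fluorescence followed for 3 min, sampled every second.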

[10] = molecular target: 5-hydroxytryptamine receptor 2A (Homo sapiens) (UniProt P28223); assay: 5-hydroxytryptamine receptor 2A (HTR2A) small molecule agonists, cell-based qHTS assay (AID 1963587); also: nearly all actives have a fitted effect of over 30% in size
Summary of the method: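 CHO cells stably expressing human HTR2A, plated 18 h, loaded with calcium dye 1 h at 37 C. Agonist mode: compounds added and intracellular calcium fluorescence recorded kinetically for 2 min at 1 sec intervals.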

[11] = molecular target: Muscarinic acetylcholine receptor M1 (Homo sapiens) (UniProt P11229); assay: Cholinergic receptor muscarinic 1 (CHRM1) small molecule antagonists, cell-based qHTS assay (AID 1963588); also: nearly all actives have a fitted effect of over 40% in size
Muscarinic acetylcholine receptor M1 (Homo sapiens), sequence (P11229 whole entry, looked up): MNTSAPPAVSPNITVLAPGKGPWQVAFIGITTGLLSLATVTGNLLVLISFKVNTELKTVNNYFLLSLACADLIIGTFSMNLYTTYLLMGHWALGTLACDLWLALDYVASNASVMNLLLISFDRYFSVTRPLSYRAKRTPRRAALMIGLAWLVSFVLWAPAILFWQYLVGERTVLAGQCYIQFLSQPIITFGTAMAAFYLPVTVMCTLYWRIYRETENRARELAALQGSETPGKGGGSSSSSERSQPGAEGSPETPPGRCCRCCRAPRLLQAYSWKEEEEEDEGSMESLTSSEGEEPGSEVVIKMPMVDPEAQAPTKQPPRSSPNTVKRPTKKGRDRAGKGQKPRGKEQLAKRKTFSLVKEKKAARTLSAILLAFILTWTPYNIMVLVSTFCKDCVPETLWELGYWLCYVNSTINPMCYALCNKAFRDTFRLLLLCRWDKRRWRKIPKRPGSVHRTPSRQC
Summary of the method: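 CHRM1-CHO calcium-flux assay, antagonist mode. Cells were seeded 18 h, dye-loaded 1 h at 37 C and given compound for 5 min at RT, then acetylcholine was added at 50nM. FDSS fluorescence was read 3 min; 15 concentrations, three runs.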

[12] = molecular target: Muscarinic acetylcholine receptor M1 (Homo sapiens) (UniProt P11229); assay: Cholinergic receptor muscarinic 1 (CHRM1) small molecule agonists, cell-based qHTS assay (AID 1963589); also: nearly all actives have a fitted effect of over 35% in size
Summary of the method: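 Each compound was tested at 15 concentrations across three independent runs on dye-loaded CHO cells stably expressing human CHRM1, reading intracellular calcium fluorescence kinetically at 1 sec intervals.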

[13] = cAMP Responsive Elements (CRE) small molecule agonists, cell-based qHTS assay (AID 1963590)
Summary of the method: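 Cell line: CRE-bla HEK 293T; medium DMEM/10% dialyzed FBS/0.1 mM NEAA/1 mM pyruvate/25 mM HEPES; 3 h compound exposure; beta-lactamase FRET readout after 2 h substrate loading at RT.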

[14] = cAMP Responsive Elements (CRE) small molecule antagonists, cell-based qHTS assay (AID 1963591; active = well fitted inhibition curve with a large enough effect in the signal ratio in the repeat runs, not every such curve was filed as active; the % refers to the signal ratio)
Summary of the method: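 Inhibition of NKH477-driven (0.25 uM final) CRE-beta-lactamase signal in HEK293T cells, 3 h compound exposure at 37 °C, detected by FRET substrate fluorescence.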

[15] = molecular target: Beta-2 adrenergic receptor (Homo sapiens) (UniProt P07550); assay: Adrenergic beta2 receptor (ADRB2) small molecule antagonists, cell-based qHTS assay (AID 1963592); also: series mostly up to about 92 µM; nearly all actives have a fitted effect of over 50% in size
Beta-2 adrenergic receptor (Homo sapiens), sequence (P07550 whole entry, looked up): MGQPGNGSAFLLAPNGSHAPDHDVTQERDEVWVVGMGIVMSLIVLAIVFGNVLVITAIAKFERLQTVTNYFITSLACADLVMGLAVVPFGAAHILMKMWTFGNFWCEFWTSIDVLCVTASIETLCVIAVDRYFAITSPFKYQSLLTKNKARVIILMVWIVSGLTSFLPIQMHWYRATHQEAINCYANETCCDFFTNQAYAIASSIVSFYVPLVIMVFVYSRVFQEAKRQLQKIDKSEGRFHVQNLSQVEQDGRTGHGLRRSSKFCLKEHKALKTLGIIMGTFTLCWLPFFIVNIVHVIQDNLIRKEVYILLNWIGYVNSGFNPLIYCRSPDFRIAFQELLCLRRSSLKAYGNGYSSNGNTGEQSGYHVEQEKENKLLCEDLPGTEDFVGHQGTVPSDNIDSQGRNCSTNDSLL
Summary of the method: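 Cells (CHO, stable ADRB2 overexpression) incubated 18-20hr at 37C; compounds added from DMSO; agonist mix (1nM isoproterenol, 100uM IBMX, 25uM Ro-20-1724) added; 0.5hr RT; d2-cAMP and anti-cAMP-cryptate added; 1hr RT; 665/615 nm read.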

[16] = molecular target: D(2) dopamine receptor (Homo sapiens) (UniProt P14416); assay: Dopamine D2 receptor (DRD2) small molecule antagonists, cell-based qHTS assay (AID 1963595; active = well fitted inhibition curve with a large enough effect in the signal ratio in the repeat runs, with a control signal flat; the % refers to the signal ratio)
D(2) dopamine receptor (Homo sapiens), sequence (P14416 whole entry, looked up): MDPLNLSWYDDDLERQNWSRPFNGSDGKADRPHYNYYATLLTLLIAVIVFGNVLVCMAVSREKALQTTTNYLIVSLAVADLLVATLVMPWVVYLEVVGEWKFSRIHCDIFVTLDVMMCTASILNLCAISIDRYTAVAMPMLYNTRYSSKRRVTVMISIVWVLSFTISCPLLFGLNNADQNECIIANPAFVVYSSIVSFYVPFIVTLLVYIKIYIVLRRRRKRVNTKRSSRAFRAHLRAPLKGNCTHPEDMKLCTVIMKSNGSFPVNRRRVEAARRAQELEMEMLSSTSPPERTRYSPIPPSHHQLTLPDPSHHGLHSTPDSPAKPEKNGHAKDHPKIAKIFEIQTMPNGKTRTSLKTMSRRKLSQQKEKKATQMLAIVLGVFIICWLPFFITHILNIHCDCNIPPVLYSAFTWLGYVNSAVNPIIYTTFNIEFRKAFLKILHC
Summary of the method: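 Antagonist mode in DRD2-HEK293 cells: after compound addition with 0.1 mM Ro20-1724, cells received quinpirole (12 nM) and NKH477 (200 nM) for 30 min at room temperature; HTRF cAMP read after 1 h detection.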

[17] = molecular target: Beta-2 adrenergic receptor (Homo sapiens) (UniProt P07550); assay: Adrenergic beta2 receptor (ADRB2) small molecule agonists, cell-based qHTS assay (AID 1963593);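 also: CHO cells stably overexpressing human ADRB2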
Summary of the method: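 CHO cells stably over-expressing ADRB2 were plated overnight at 37C, then dosed with compounds plus a stimulation mix containing 100uM IBMX and 25uM Ro-20-1724 for 0.5hr at room temperature. cAMP was measured by HTRF competition, 1hr.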

[18] = molecular target: D(2) dopamine receptor (Homo sapiens) (UniProt P14416); assay: Dopamine D2 receptor (DRD2) small molecule agonists, cell-based qHTS assay (AID 1963594); also: nearly all actives have a fitted effect of over 35% in size
Summary of the method: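 HEK293 cells stably expressing human DRD2, pre-treated with PDE inhibitor Ro20-1724 (0.1 mM final) and compound 10 min at room temperature, then stimulated with NKH477 (200nM […]) for 30 min. cAMP read by HTRF (665/620 nm).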

Measured: Potency

Fc1cccc(Cl)c1CCl
not listed: [17] | [18]
inactive: all other assays above

ClCCCCBr
not listed: [13] | [16]
inactive: all other assays above

CCOP(=S)(OCC)SCSCC
inactive: all assays above

Cc1cc(OC(=O)N(C)C)nn1C(=O)N(C)C
not listed: [17]
inactive: all other assays above

CCOP(=O)(O)C(N)=O
not listed: [17] | [18]
inactive: all other assays above

FC(Cl)(Cl)C(F)(Cl)Cl
not listed: [12] | [17] | [18]
inactive: all other assays above

CC(C)CC#N
not listed: [17]
inactive: all other assays above

O=C(NC(=O)c1c(F)cccc1F)Nc1ccc(OC(F)(F)C(F)OC(F)(F)F)c(Cl)c1 (configuration not stated)
not listed: [14]
inactive: all other assays above

From PubChem BioAssay (Tox21)
